# Measurements: the supplement of paper PMC12645437, “Orthogonal IMiD-Degron Pairs Induce Selective Protein Degradation in Cells” (ACS Chemical Biology, 2025)
# Whole data set: some 8,300 sequences, median “log2 fold change of degron read counts, EGFP-low vs EGFP+ sorted cells (limma voom), compound-induced degradation” near -1.1, cut for the highest 2% near 3.2. For the sample, the highest values were picked, then their nearest neighbours and some sequences at random.
# T1: CRBN, Q96SW2
# T1 chain: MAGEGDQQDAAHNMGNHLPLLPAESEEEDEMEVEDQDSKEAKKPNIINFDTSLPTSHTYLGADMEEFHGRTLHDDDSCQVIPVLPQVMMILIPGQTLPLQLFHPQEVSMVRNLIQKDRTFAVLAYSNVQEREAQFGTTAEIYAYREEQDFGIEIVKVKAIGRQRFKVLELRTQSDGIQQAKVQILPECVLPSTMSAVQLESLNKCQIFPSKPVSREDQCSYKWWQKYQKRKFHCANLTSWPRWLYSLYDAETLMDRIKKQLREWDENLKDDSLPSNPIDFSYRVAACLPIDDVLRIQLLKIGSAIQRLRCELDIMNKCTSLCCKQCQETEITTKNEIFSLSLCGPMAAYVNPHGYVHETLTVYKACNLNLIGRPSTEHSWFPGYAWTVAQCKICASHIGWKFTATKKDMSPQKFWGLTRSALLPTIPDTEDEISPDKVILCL
# B1: 46F_47W_49E_50I_52G_53R_54F_55F_67L_, Q9UKT9 (peptide)
# chain: FWCEICGRFFTQKGNLLRHIKL
# B2: 46F_47V_49N_50Q_52G_53H_54R_55F_67L_, Q9UKT9 (peptide)
# chain: FVCNQCGHRFTQKGNLLRHIKL
# B3: 46F_47W_49P_50I_52G_53H_54T_55F_67L_, Q9UKT9 (peptide)
# chain: FWCPICGHTFTQKGNLLRHIKL
# B4: 46F_47V_49E_50Q_52G_53A_54D_55F_67L_, Q9UKT9 (peptide)
# chain: FVCEQCGADFTQKGNLLRHIKL
# B5: 46F_47C_49N_50I_52G_53A_54K_55F_67L_, Q9UKT9 (peptide)
# chain: FCCNICGAKFTQKGNLLRHIKL
# B6: 46F_47K_49P_50I_52G_53R_54A_55F_67L_, Q9UKT9 (peptide)
# chain: FKCPICGRAFTQKGNLLRHIKL
# B7: 46F_47Y_49P_50V_52G_53A_54A_55F_67L_, Q9UKT9 (peptide)
# chain: FYCPVCGAAFTQKGNLLRHIKL
# B8: 46F_47W_49E_50V_52G_53A_54A_55F_67L_, Q9UKT9 (peptide)
# chain: FWCEVCGAAFTQKGNLLRHIKL
# B9: 46F_47G_49E_50V_52G_53A_54A_55F_67L_, Q9UKT9 (peptide)
# chain: FGCEVCGAAFTQKGNLLRHIKL
# B10: 46F_47Y_49E_50V_52G_53A_54A_55F_67L_, Q9UKT9 (peptide)
# chain: FYCEVCGAAFTQKGNLLRHIKL
# B11: 46F_47N_49E_50V_52G_53A_54A_55F_67L_, Q9UKT9 (peptide)
# chain: FNCEVCGAAFTQKGNLLRHIKL
# B12: 46F_47C_49N_50V_52G_53A_54A_55F_67L_, Q9UKT9 (peptide)
# chain: FCCNVCGAAFTQKGNLLRHIKL
# B13: 46F_47Y_49N_50V_52G_53A_54A_55F_67L_, Q9UKT9 (peptide)
# chain: FYCNVCGAAFTQKGNLLRHIKL
# B14: 46F_47C_49E_50V_52G_53A_54A_55F_67L_, Q9UKT9 (peptide)
# chain: FCCEVCGAAFTQKGNLLRHIKL
# B15: 46F_47H_49E_50V_52G_53A_54A_55F_67L_, Q9UKT9 (peptide)
# chain: FHCEVCGAAFTQKGNLLRHIKL
# B16: 46F_47W_49N_50V_52G_53A_54A_55F_67L_, Q9UKT9 (peptide)
# chain: FWCNVCGAAFTQKGNLLRHIKL
# B17: 46F_47M_49E_50V_52G_53A_54A_55F_67L_, Q9UKT9 (peptide)
# chain: FMCEVCGAAFTQKGNLLRHIKL
# B18: 46F_47Q_49E_50V_52G_53A_54A_55F_67L_, Q9UKT9 (peptide)
# chain: FQCEVCGAAFTQKGNLLRHIKL
# B19: 46F_47V_49D_50V_52G_53A_54G_55F_67L_, Q9UKT9 (peptide)
# chain: FVCDVCGAGFTQKGNLLRHIKL
# B20: 46F_47E_49D_50Q_52G_53A_54L_55F_67L_, Q9UKT9 (peptide)
# chain: FECDQCGALFTQKGNLLRHIKL
# B21: 46F_47D_49N_50V_52G_53A_54F_55F_67L_, Q9UKT9 (peptide)
# chain: FDCNVCGAFFTQKGNLLRHIKL
# B22: 46F_47R_49E_50I_52G_53A_54H_55F_67L_, Q9UKT9 (peptide)
# chain: FRCEICGAHFTQKGNLLRHIKL
# B23: 46L_47D_49E_50I_52G_53F_54N_55C_67L_, Q9UKT9 (peptide)
# chain: LDCEICGFNCTQKGNLLRHIKL
# B24: 46F_47R_49E_50V_52G_53A_54A_55F_67L_, Q9UKT9 (peptide)
# chain: FRCEVCGAAFTQKGNLLRHIKL
# B25: 46F_47A_49E_50V_52G_53A_54A_55F_67L_, Q9UKT9 (peptide)
# chain: FACEVCGAAFTQKGNLLRHIKL
# B26: 46F_47I_49E_50V_52G_53A_54A_55F_67L_, Q9UKT9 (peptide)
# chain: FICEVCGAAFTQKGNLLRHIKL
# B27: 46F_47E_49E_50V_52G_53A_54A_55F_67L_, Q9UKT9 (peptide)
# chain: FECEVCGAAFTQKGNLLRHIKL
# B28: 46F_47F_49E_50V_52G_53A_54A_55F_67L_, Q9UKT9 (peptide)
# chain: FFCEVCGAAFTQKGNLLRHIKL
# B29: 46F_47V_49E_50V_52G_53A_54A_55F_67L_, Q9UKT9 (peptide)
# chain: FVCEVCGAAFTQKGNLLRHIKL
# B30: 46F_47F_49P_50V_52G_53A_54A_55F_67L_, Q9UKT9 (peptide)
# chain: FFCPVCGAAFTQKGNLLRHIKL
# B31: 46F_47L_49E_50V_52G_53A_54A_55F_67L_, Q9UKT9 (peptide)
# chain: FLCEVCGAAFTQKGNLLRHIKL
# Target: T1, CRBN, Q96SW2
# Assay: log2 fold change of degron read counts, EGFP-low vs EGFP+ sorted cells (limma voom), compound-induced degradation; higher = more compound-induced degradation of the degron-EGFP fusion; degrons are variants of IKZF1/3 zinc finger 2; compound dose not given here
# Details: Jurkat, 18 h
# Experimental: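 Pooled library of 8380 IKZF3 ZF2 degron mutants (positions 146-167 varied within the IKZF3 130-189 degron; only the varied core is printed, flanks not printed) fused to EGFP with IRES-mCherry, lentivirally expressed in Jurkat cells. mCherry+ cells were treated with one IMiD compound for 18 h (dose not stated) and FACS-sorted into EGFP-low and EGFP+ populations. Degron sequences were counted by NGS, and log2FC (EGFP-low vs EGFP+) was estimated by limma voom over 3 biological replicates.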
# [1] = compound: compound 19 (5-tert-butyl-thalidomide)
# [2] = compound: compound 22 (5-morpholino-thalidomide)
# [3] = compound: compound 33 (diphenyl IMiD analogue)
# 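Note: pooled lentiviral library of zinc finger degron-EGFP fusions in mCherry-positive Jurkat cells, FACS-sorted after compound exposure, with degron abundance counted by next-generation sequencing.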
sequence,measurement,setting,value
B1,log2 fold change of degron read counts,[1],1.04
same,log2 fold change of degron read counts,[2],1.16
same,log2 fold change of degron read counts,[3],0.269
same,log2 fold change of degron read counts,compound: thalidomide,-0.94
B2,log2 fold change of degron read counts,[1],-2.83
same,log2 fold change of degron read counts,[2],-3
same,log2 fold change of degron read counts,[3],-2.59
same,log2 fold change of degron read counts,compound: thalidomide,-2.33
B3,log2 fold change of degron read counts,[1],-1.68
same,log2 fold change of degron read counts,[2],-1.6
same,log2 fold change of degron read counts,[3],-1.41
same,log2 fold change of degron read counts,compound: thalidomide,-2.18
B4,log2 fold change of degron read counts,[1],-3.51
same,log2 fold change of degron read counts,[2],-2.64
same,log2 fold change of degron read counts,[3],-2.37
same,log2 fold change of degron read counts,compound: thalidomide,-2.14
B5,log2 fold change of degron read counts,[1],1.13
same,log2 fold change of degron read counts,[2],0.951
same,log2 fold change of degron read counts,[3],-1.32
same,log2 fold change of degron read counts,compound: thalidomide,1.19
B6,log2 fold change of degron read counts,[1],-2.37
same,log2 fold change of degron read counts,[2],-1.6
same,log2 fold change of degron read counts,[3],-2.65
same,log2 fold change of degron read counts,compound: thalidomide,-0.307
B7,log2 fold change of degron read counts,[1],2.93
same,log2 fold change of degron read counts,[2],2.85
same,log2 fold change of degron read counts,[3],2.36
same,log2 fold change of degron read counts,compound: thalidomide,0.969
B8,log2 fold change of degron read counts,[1],3.39
same,log2 fold change of degron read counts,[2],3.9
same,log2 fold change of degron read counts,[3],2.77
same,log2 fold change of degron read counts,compound: thalidomide,1.54
B9,log2 fold change of degron read counts,[1],2.88
same,log2 fold change of degron read counts,[2],2.24
same,log2 fold change of degron read counts,[3],1.96
same,log2 fold change of degron read counts,compound: thalidomide,1.02
B10,log2 fold change of degron read counts,[1],3.87
same,log2 fold change of degron read counts,[2],3.7
same,log2 fold change of degron read counts,[3],2.98
same,log2 fold change of degron read counts,compound: thalidomide,1.8
B11,log2 fold change of degron read counts,[1],3.07
same,log2 fold change of degron read counts,[2],1.6
same,log2 fold change of degron read counts,[3],0.0337
same,log2 fold change of degron read counts,compound: thalidomide,0.576
B12,log2 fold change of degron read counts,[1],0.855
same,log2 fold change of degron read counts,[2],0.945
same,log2 fold change of degron read counts,[3],0.918
same,log2 fold change of degron read counts,compound: thalidomide,0.447
B13,log2 fold change of degron read counts,[1],1.57
same,log2 fold change of degron read counts,[2],2.01
same,log2 fold change of degron read counts,[3],1.33
same,log2 fold change of degron read counts,compound: thalidomide,-0.954
B14,log2 fold change of degron read counts,[1],3.57
same,log2 fold change of degron read counts,[2],2.96
same,log2 fold change of degron read counts,[3],2.1
same,log2 fold change of degron read counts,compound: thalidomide,2.35
B15,log2 fold change of degron read counts,[1],3.08
same,log2 fold change of degron read counts,[2],2.89
same,log2 fold change of degron read counts,[3],1.84
same,log2 fold change of degron read counts,compound: thalidomide,0.737
B16,log2 fold change of degron read counts,[1],1.25
same,log2 fold change of degron read counts,[2],2.85
same,log2 fold change of degron read counts,[3],1.15
same,log2 fold change of degron read counts,compound: thalidomide,-0.34
B17,log2 fold change of degron read counts,[1],2.23
same,log2 fold change of degron read counts,[2],2.48
same,log2 fold change of degron read counts,[3],2.75
same,log2 fold change of degron read counts,compound: thalidomide,2.28
B18,log2 fold change of degron read counts,[1],2.72
same,log2 fold change of degron read counts,[2],3.34
same,log2 fold change of degron read counts,[3],2.22
same,log2 fold change of degron read counts,compound: thalidomide,3.65
B19,log2 fold change of degron read counts,[1],-0.789
same,log2 fold change of degron read counts,[2],1.19
same,log2 fold change of degron read counts,[3],-0.11
same,log2 fold change of degron read counts,compound: thalidomide,0.879
B20,log2 fold change of degron read counts,[1],-3.05
same,log2 fold change of degron read counts,[2],-3.86
same,log2 fold change of degron read counts,[3],-3.38
same,log2 fold change of degron read counts,compound: thalidomide,-2.52
B21,log2 fold change of degron read counts,[1],-2.06
same,log2 fold change of degron read counts,[2],-2.22
same,log2 fold change of degron read counts,[3],-1.25
same,log2 fold change of degron read counts,compound: thalidomide,-1.25
B22,log2 fold change of degron read counts,[1],-0.542
same,log2 fold change of degron read counts,[2],-0.83
same,log2 fold change of degron read counts,[3],0.979
same,log2 fold change of degron read counts,compound: thalidomide,0.735
B23,log2 fold change of degron read counts,[1],-1.97
same,log2 fold change of degron read counts,[2],-2.54
same,log2 fold change of degron read counts,[3],-2.01
same,log2 fold change of degron read counts,compound: thalidomide,-1.74
B24,log2 fold change of degron read counts,[1],2.61
same,log2 fold change of degron read counts,[2],2.62
same,log2 fold change of degron read counts,[3],2.86
same,log2 fold change of degron read counts,compound: thalidomide,2.62
B25,log2 fold change of degron read counts,[1],3.64
same,log2 fold change of degron read counts,[2],2.99
same,log2 fold change of degron read counts,[3],1.02
same,log2 fold change of degron read counts,compound: thalidomide,1.31
B26,log2 fold change of degron read counts,[1],0.0772
same,log2 fold change of degron read counts,[2],3
same,log2 fold change of degron read counts,[3],2.31
same,log2 fold change of degron read counts,compound: thalidomide,3.04
B27,log2 fold change of degron read counts,[1],2.56
same,log2 fold change of degron read counts,[2],-0.651
same,log2 fold change of degron read counts,[3],1.75
same,log2 fold change of degron read counts,compound: thalidomide,2.51
B28,log2 fold change of degron read counts,[1],3.47
same,log2 fold change of degron read counts,[2],3.39
same,log2 fold change of degron read counts,[3],2.35
same,log2 fold change of degron read counts,compound: thalidomide,1.61
B29,log2 fold change of degron read counts,[1],1.64
same,log2 fold change of degron read counts,[2],3.28
same,log2 fold change of degron read counts,[3],2.3
same,log2 fold change of degron read counts,compound: thalidomide,3.36
B30,log2 fold change of degron read counts,[1],2.88
same,log2 fold change of degron read counts,[2],2.91
same,log2 fold change of degron read counts,[3],2.41
same,log2 fold change of degron read counts,compound: thalidomide,1.09
B31,log2 fold change of degron read counts,[1],1.91
same,log2 fold change of degron read counts,[2],0.166
same,log2 fold change of degron read counts,[3],1.52
same,log2 fold change of degron read counts,compound: thalidomide,1.55
